Screens: PubChem, several laboratories
Hits are enriched below; roughly 3.7% of the tested compounds scored in any of these assays.
MazF activator – activators of E. coli MazEF toxin-antitoxin RNase, primary screen, biochemical, fluorescence, uHTS; 0.32% of 350,000 active; FAM/BHQ RNA-DNA oligo cleavage fluorescence, 5 h; activation, % at 20 µM; Endoribonuclease toxin MazF (Escherichia coli (strain K12)), P0AE70; in the data active = activation above about 50%
Target sequence (P0AE70 whole entry, looked up): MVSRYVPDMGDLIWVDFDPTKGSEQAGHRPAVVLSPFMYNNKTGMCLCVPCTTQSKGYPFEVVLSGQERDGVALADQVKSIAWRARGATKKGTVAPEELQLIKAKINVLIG
BoNT-F LC inh – BoNT/F light chain protease inhibitors, primary screen, biochemical, flow cytometry, MLPCN library. inhibition, % at 10 µM. Botulinum neurotoxin type F light chain protease (Clostridium botulinum). 0.22% of 360,000 active. Multiplex microsphere protease cleavage assay; in the data active = inhibition above about 35%, passing the limit was not always enough; inconclusive = no clear call, values can overlap the other calls; note: plate controls were buffer without enzyme for full effect and enzyme alone for no effect
Autofluor counter – flagged as autofluorescent in microsphere protease counterscreen; compound autofluorescence counterscreen, microsphere flow cytometry; stronger effect = higher value; fluorescence intensity (test concentration not listed); 3.1% of 360,000 active; in the data active = fluorescence intensity above about 16000; inconclusive = no clear call, values can overlap the other calls
Anthrax LF inh2 – Bacillus anthracis LF protease inhibitors, primary screen, biochemical, multiplex microsphere, MLPCN library; multiplex microsphere protease cleavage assay; 0.12% of 360,000 active; inhibition, % at 10 µM; note: plate controls were buffer without enzyme for full effect and enzyme alone for no effect
BoNT-A LC inh2 – BoNT/A light chain protease inhibitors, primary screen, biochemical, flow cytometry, MLPCN library; multiplex microsphere protease substrate cleavage; inhibition, % at 10 µM; 0.17% of 360,000 active; note: plate controls were buffer without enzyme for full effect and enzyme alone for no effect
An asterisk follows results filed as active; ? = inconclusive; . = no result given. Cut-off read from the data, not from the text of the source, unless noted: active = inhibition above about 30%; inconclusive = no clear call, values can overlap the other calls; inactive = below that.

SMILES | MazF activator | BoNT-F LC inh | Autofluor counter | Anthrax LF inh2 | BoNT-A LC inh2
O=C(OCc1ccccc1)C1CCCN1C(=O)c1cccs1 (stereo unspecified) | 1 | 0 | 3512 | -1 | 0
C=CCNC(=O)c1ccc(-c2nc(-c3ccc(Cl)c(Cl)c3)cs2)cc1 | -13 | -3 | 22537* | -4 | ?
Cc1ccc(N=Cc2cc(Cl)cc(Cl)c2O)nc1 | 8 | 35* | 2526 | -1 | 4
COc1ccc(C(=O)Nn2c(SCC(=O)c3ccc(Cl)cc3)nc3ccccc3c2=O)cc1 | -8 | 0 | 20288* | -1 | 0
CSc1nc(N2CCOCC2)nc2ccc(C)cc12 | 1 | -12 | 3473 | -1 | 1
O=C(COC(=O)c1ccccn1)NCc1ccc(Cl)cc1Cl | 7 | -7 | 9588 | -1 | -3
COc1ccc(C)cc1NC(=O)CSc1nnc(-c2ccco2)n1Cc1ccco1 | 0 | -5 | 17132* | 0 | -2
Cc1nn(-c2cc(N3CCCCC3)ccc2N)c(=O)c2ccccc12 | 3 | 0 | 20582* | 0 | ?
O=C(NCc1cccs1)N[C@@H](Cc1ccccc1)C(=O)O | 3 | 3 | 10498 | 2 | 1
O=C(/C=C/c1cccc(Cl)c1)NCCc1ccccc1 | 1 | -10 | 2655 | -2 | 0
Cc1oc(-c2ccccc2F)nc1CN1CCC(C(=O)NC2CCCCCCC2)CC1 | 0 | 2 | 16243* | -1 | 1
COc1ccc(-c2csc(C(C)(O)c3ccc(F)c(F)c3)n2)cn1 (stereo unspecified) | . | -2 | 3871 | -2 | 0
COc1ccc(C(=O)N2CCN(Cc3cc(OC)ccc3OC)CC2)cc1 | 14 | ? | 4285 | -1 | 0
COc1cc(-c2nnc(SCc3cc(=O)oc4cc(O)c(O)cc34)o2)cc(OC)c1OC | 2 | 6 | 21137* | -6 | 8
C=CCOc1nc2c(c(=O)n(C)c(=O)n2C)n1Cc1ccc(Cl)cc1 | -6 | -4 | 2555 | -1 | -1
Cc1ccc2[nH]c(=O)c(CN(CC3CCCO3)S(=O)(=O)c3c(C)ccc4nsnc34)cc2c1 (stereo unspecified) | 2 | 4 | 19816* | -6 | ?
CCn1c(=O)cc(SCC(=O)NCCCN2CCN(c3ccc(F)cc3)CC2)c2ccccc21 | -4 | 1 | 20024* | 0 | 2
COCc1[nH]nc2c1C(c1cc(OC)c(O)c(OC)c1)C(C#N)=C(N)O2 (stereo unspecified) | 195* | -22 | 4414 | 3 | 0
O=c1cc(O)c2c(=O)n(Cc3ccccc3)c3ccccc3c2o1 | -5 | 1 | 3241 | 0 | 4
CCc1c(C)c2ccc(OCC(N)=O)cc2oc1=O | 10 | -3 | 24076* | 1 | -2
O=C(c1ccccc1)N(c1ccccc1)c1nccc2ccccc12 | 6 | -1 | 3894 | -7 | 0
Cc1cc(/C=C2\C(=O)NC(=S)N(C)C2=O)c(C)n1C1CCCCC1 | -3 | 2 | 6737 | -2 | 0
COC(=O)c1ccc(N2CCC(C)CC2)c(N)c1 | -4 | -2 | 22414* | -6 | 2
COc1cccc(N2CCN(C(=O)c3cc(C)oc3C)CC2)c1 | 0 | 8 | 3849 | -1 | 0
COc1ccc(C(=O)Nc2cc(C(C)=O)c(C)oc2=O)cc1 | -3 | 0 | 4373 | -14 | 0
SMILES | MazF activator | BoNT-F LC inh | Autofluor counter | Anthrax LF inh2 | BoNT-A LC inh2
COc1ccccc1Cc1c(-c2ccccc2)nc2ccc(Cl)cn12 | . | 12 | 5484 | 28 | 21
CN1C[C@@H]2[C@@H]3C(=O)N(C)C(=O)[C@@H]3[C@](C)(C1=O)N2C(=O)c1ccc(C(C)(C)C)cc1 | 2 | -2 | 4259 | -7 | -1
S=c1nc(C2CCCCC2)[nH][nH]1 | 0 | -6 | 17098* | -5 | -3
O=C(c1cccs1)n1nc(-c2ccccc2)nc1NCc1ccc(F)cc1 | -4 | -6 | 25264* | -3 | ?
CN(C)S(=O)(=O)c1c(Cl)cccc1Cl | 11 | 1 | 23563* | 0 | 1
Cc1cc(/C=C2\Sc3ccccc3N2C)cc(C)[n+]1CC1CCCO1 (stereo unspecified) | -41 | 1 | 5172 | 15 | 42*
C=CCN1C(=O)C2(/C(=C(\O)c3ccc4c(c3)OCCO4)C(=O)C(=O)N2CCCOC)c2ccccc21 (stereo unspecified) | -3 | -2 | 23166* | 0 | 0
Cn1c(=O)oc2cc(S(=O)(=O)NC3CCCCCCC3)ccc21 | 3 | -2 | 16482* | -3 | -1
C=CCOC(=O)C1=C(C)N=C2SCCC(=O)N2C1c1ccc(OC(=O)c2ccco2)cc1 (stereo unspecified) | -10 | -7 | 23769* | -1 | -1
CC(=O)N1CCN(C(=O)OC2CC3CC2[C@H]2CCCCN2C3=O)CC1 (stereo partly specified) | . | 11 | 5463 | -5 | 0
CCOC(=O)c1ccc(-c2cccc(C(F)(F)F)c2)nc1C | -6 | -3 | 22705* | -2 | 1
Cc1sc2nc(CSC(C)C(=O)NC3(C#N)CCCCC3)[nH]c(=O)c2c1C (stereo unspecified) | -10 | 2 | 5596 | -3 | 4
COC(=O)c1cc2c(-c3ccccc3)c(C)c3ccccn3c-2c1C(=O)OC | 50* | -14 | 3197 | -1 | 1
COC(=O)c1ccccc1S(=O)(=O)N(Cc1ccco1)Cc1cc2cc(OC)ccc2[nH]c1=O | 12 | 2 | 22912* | 2 | 1
CCn1c(CSc2nnc(-c3ccoc3C)n2C)nc2cc(S(=O)(=O)N(C)C)ccc21 | -2 | 16 | ? | -2 | 1
COC(=O)c1nc(NC(=O)c2ccccc2Cl)n[nH]1 | 0 | 1 | 22352* | -1 | 2
O=C(NCc1cccnc1)c1ccc(Cl)c(Cl)c1 | 5 | -6 | 2843 | -2 | 0
Cn1c(C(=O)N2CCN(c3cccc(C(F)(F)F)c3)CC2)cc2sccc21 | -5 | -5 | 21909* | -3 | -4
COCOc1ccc(-c2ncc(OC)nc2NC(=O)c2ccsc2)cc1 | . | -10 | 3175 | 2 | 0
CCOC(=O)Nc1ccc2c(C)cc(=O)oc2c1 | 3 | -5 | 16452* | -4 | -2
CC(C)C(NC(=O)COc1ccccc1)C(=O)O (stereo unspecified) | -1 | 9 | 19854* | -6 | 6
CCCCN1C(=O)C(CC(=O)NCc2ccco2)CC(C(=O)N2CCOCC2)=C1C (stereo unspecified) | 5 | -2 | 3583 | -1 | 0
COc1cccc(N=c2oc3ccc(OC)cc3cc2-c2nc3ccccc3[nH]2)c1 | -18 | 0 | 3835 | -1 | 0
COc1cccc2cc(-c3nnc(SCC(=O)NCc4ccccc4)n3C)oc12 | -2 | 6 | 22828* | 2 | ?
Cc1ccc2nc3c(nc2c1)-c1ccccc1C3=O | 17 | 0 | 23481* | 1 | 0
